The results in this text go back to PubChem BioAssay (EPA / NIEHS).

Read-out in test [1]: Macrophage colony-stimulating factor (MCSF), CSF1 (gene 1435)
Nature of the test: BSK_hDFCGF_MCSF: BioMAP Diversity Plus: hDFCGF Assay for Macrophage colony-stimulating factor (MCSF) Biomarker Activity (AID 2283060). As to conditions: primary human foreskin fibroblasts; actives raise or lower the signal. Summed up:
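ELISA read-out of M-CSF in human dermal foreskin fibroblast cultures, 24 h after chemical dosing; gain or loss of signal fitted bidirectionally relative to DMSO baseline.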

The nature of test [2]: BSK_hDFCGF_SRB: Viability Assessment in the BioMAP Diversity Plus: hDFCGF Assay (AID 2283061).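 Also: cells exposed to compound for 24 h before the read.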 Particulars: primary human foreskin fibroblasts. The method in brief:
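Primary human foreskin fibroblasts; 24 h post-dose; fixed 10% TCA, stained 0.1% SRB, A560 read; total protein as overt cytotoxicity measure; curves fit bidirectionally vs DMSO control.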

Read-out in test [3]: TIMP metallopeptidase inhibitor 1 (TIMP1), TIMP1 (gene 7076)
Nature of the test: BSK_hDFCGF_TIMP1: BioMAP Diversity Plus: hDFCGF Assay for TIMP metallopeptidase inhibitor 1 (TIMP1) Biomarker Activity (AID 2283062). As to conditions: primary human foreskin fibroblasts; actives raise or lower the signal. Summed up:
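ELISA readout of TIMP-1 from human dermal foreskin fibroblast cultures 24 h post-dosing. Curves were fitted in both directions against DMSO baseline, with SRB total-protein staining in parallel cultures as a cytotoxicity check.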

Read-out in test [4]: Monokine induced gamma interferon (MIG), CXCL9 (gene 4283)
Nature of the test: BSK_hDFCGF_MIG: BioMAP Diversity Plus: hDFCGF Assay for Monokine induced gamma interferon (MIG) Biomarker Activity (AID 2283063). As to conditions: primary human foreskin fibroblasts; actives raise or lower the signal. The method in brief: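 Fibroblasts (human foreskin, primary) dosed, 24 h, MIG by ELISA; fit bidirectional vs DMSO.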

Read-out in test [5]: Matrix Metallopeptidase 1 (MMP1), MMP1 (gene 4312)
Nature of the test: BSK_hDFCGF_MMP1: BioMAP Diversity Plus: hDFCGF Assay for Matrix Metallopeptidase 1 (MMP1) Biomarker Activity (AID 2283064). As to conditions: primary human foreskin fibroblasts; actives raise or lower the signal. The method in brief: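 Primary human foreskin fibroblasts exposed to chemicals for 24 h; MMP1 measured by ELISA. Cytotoxicity tracked by SRB staining in parallel cultures; bidirectional fit relative to DMSO.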

Read-out in test [6]: Plasminogen activator inhibitor-1 (PAI1), SERPINE1 (gene 5054)
Nature of the test: BSK_hDFCGF_PAI1: BioMAP Diversity Plus: hDFCGF Assay for Plasminogen activator inhibitor-1 (PAI1) Biomarker Activity (AID 2283066). As to conditions: primary human foreskin fibroblasts; actives raise or lower the signal. The method in brief: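 Human foreskin fibroblasts in the hDFCGF system were dosed with compound for 24 h; PAI-1 was quantified by ELISA. Bidirectional curve fitting used DMSO as negative control and baseline.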

Read-out in test [7]: Intercellular Adhesion Molecule 1 (ICAM1), ICAM1 (gene 3383)
The experiment in a line: BSK_KF3CT_ICAM1: BioMAP Diversity Plus: KF3CT Assay for Intercellular Adhesion Molecule 1 (ICAM1) Biomarker Activity (AID 2283067). Particulars: primary human keratinocytes with fibroblasts; actives raise or lower the signal. The method in brief:
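ELISA readout of ICAM-1; KF3CT human skin co-culture (keratinocytes + foreskin fibroblasts), 24 h post-dose; gain/loss fit vs DMSO baseline.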

Read-out in test [8]: Interferon-gamma inducible Protein 10 (IP10), CXCL10 (gene 3627)
Nature of the test: BSK_KF3CT_IP10: BioMAP Diversity Plus: KF3CT Assay for Interferon-gamma inducible Protein 10 (IP10) Biomarker Activity (AID 2283068). As to conditions: primary human keratinocytes with fibroblasts; actives raise or lower the signal. The method in brief: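 In a primary skin co-culture of keratinocytes and fibroblasts, IP-10 is quantified by ELISA at 24 h after dosing. SRB staining of parallel wells monitors overt toxicity. Curves are fitted both directions against DMSO.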

A short description of test [9]: BSK_KF3CT_SRB: Viability Assessment in the BioMAP Diversity Plus: KF3CT Assay (AID 2283069).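 Also: total protein by sulforhodamine B staining as a cytotoxicity measure; read 24 h after compound addition.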 As to conditions: primary human keratinocytes with fibroblasts. The method in brief: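 Human keratinocyte and foreskin fibroblast co-culture exposed to chemical for 24 h. Total protein measured in parallel cultures by 0.1% sulforhodamine B staining after 10% TCA fixation, read at 560 nm; bidirectional fit relative to DMSO.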

Read-out in test [10]: Interleukin-1 alpha (IL1a), IL1A (gene 3552)
The experiment in a line: BSK_KF3CT_IL1a: BioMAP Diversity Plus: KF3CT Assay for Interleukin-1 alpha (IL1a) Biomarker Activity (AID 2283070). As to conditions: primary human keratinocytes with fibroblasts; actives raise or lower the signal. Summed up:
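Primary human keratinocyte plus foreskin fibroblast co-culture, dosed and measured at 24 h in 96-well plates. IL-1a level quantified by ELISA; bidirectional fit relative to DMSO.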

Read-out in test [11]: TIMP metallopeptidase inhibitor 2 (TIMP2), TIMP2 (gene 7077)
Nature of the test: BSK_KF3CT_TIMP2: BioMAP Diversity Plus: KF3CT Assay for TIMP metallopeptidase inhibitor 2 (TIMP2) Biomarker Activity (AID 2283071). As to conditions: primary human keratinocytes with fibroblasts; actives raise or lower the signal. Summed up: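 Human primary keratinocyte/foreskin fibroblast co-culture dosed with chemical and sampled at 24 h. TIMP-2 levels quantified by ELISA; bidirectional fitting against DMSO negative control as baseline.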

Read-out in test [12]: Transforming growth factor beta 1 (TGFb1), TGFB1 (gene 7040)
Nature of the test: BSK_KF3CT_TGFb1: BioMAP Diversity Plus: KF3CT Assay for Transforming growth factor beta 1 (TGFb1) Biomarker Activity (AID 2283072). Particulars: primary human keratinocytes with fibroblasts; actives raise or lower the signal. The method in brief:
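Human keratinocyte plus foreskin fibroblast primary co-culture, dosed with chemical for 24 h. TGF-b1 quantified by ELISA. Activity fitted bidirectionally against DMSO negative control as baseline.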

Read-out in test [13]: C-C motif chemokine 2 (Homo sapiens) (UniProt P13500)
Nature of the test: BSK_KF3CT_MCP1: BioMAP Diversity Plus: KF3CT Assay for Monocyte Chemoattractant Protein 1 (MCP1/CCL2) Biomarker Activity (AID 2283073). As to conditions: primary human keratinocytes with fibroblasts; actives raise or lower the signal. Summed up:
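KF3CT skin co-culture (keratinocytes/foreskin fibroblasts), 24 h post-dose; MCP-1 by ELISA; gain/loss of signal fit bidirectionally vs DMSO baseline.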

Read-out in test [14]: Matrix Metallopeptidase 9 (MMP9), MMP9 (gene 4318)
Nature of the test: BSK_KF3CT_MMP9: BioMAP Diversity Plus: KF3CT Assay for Matrix Metallopeptidase 9 (MMP9) Biomarker Activity (AID 2283074).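 As to AC50: MMP9 protein level quantified by ELISA in the co-culture.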 As to conditions: primary human keratinocytes with fibroblasts; actives raise or lower the signal. Summed up:
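Human keratinocyte and foreskin fibroblast co-culture exposed to chemicals for 24 h; MMP9 biomarker measured by ELISA, bidirectional fitting relative to DMSO; cytotoxicity tracked by SRB total protein staining in parallel cultures.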

Read-out in test [15]: CD40, CD40 (gene 958)
The experiment in a line: BSK_LPS_CD40: BioMAP Diversity Plus: LPS Assay for CD40 Biomarker Activity (AID 2283076). As to conditions: primary human HUVEC with PBMC; actives raise or lower the signal. The method in brief: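 ELISA readout of CD40 in HUVEC/PBMC co-culture (BSK_LPS system), 24 h post-dosing; bidirectional curve fit, DMSO baseline; parallel SRB total-protein staining for cytotoxicity.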

Read-out in test [16]: E-selectin (Homo sapiens) (UniProt P16581)
The experiment in a line: BSK_LPS_Eselectin: BioMAP Diversity Plus: LPS Assay for Eselectin Biomarker Activity (AID 2283077). Particulars: primary human HUVEC with PBMC; actives raise or lower the signal. The method in brief:
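ELISA readout of E-selectin, 24 h post-dose, HUVEC + PBMC co-culture (LPS system). Gain or loss of signal vs DMSO baseline, bidirectional fit.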

Read-out in test [17]: Interleukin-8 (IL8), CXCL8 (gene 3576)
Nature of the test: BSK_LPS_IL8: BioMAP Diversity Plus: LPS Assay for Interleukin-8 (IL8) Biomarker Activity (AID 2283078). As to conditions: primary human HUVEC with PBMC; actives raise or lower the signal. The method in brief: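 HUVEC + PBMC co-culture, LPS-activated; test chemicals dosed, IL-8 read by ELISA at 24 h. Bidirectional curve fit vs DMSO baseline (gain or loss of signal).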

Test [18] in a line: BSK_LPS_SRB: Viability Assessment in the BioMAP Diversity Plus: LPS Assay (AID 2283079).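 Also: total protein by sulforhodamine B absorbance as a cytotoxicity measure; measured one day after compound addition; fitted in both directions against DMSO so loss or gain of signal counts.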 As to conditions: primary human HUVEC with PBMC. Summed up: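 HUVEC + PBMC co-culture, LPS-stimulated; compound 24 h. 10% TCA fix, 0.1% SRB stain, A560. Bidirectional fit vs DMSO.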
Read-out in test [19]: Vascular cell adhesion molecule 1 (VCAM1), VCAM1 (gene 7412)
The experiment in a line: BSK_hDFCGF_VCAM1: BioMAP Diversity Plus: hDFCGF Assay for Vascular cell adhesion molecule 1 (VCAM1) Biomarker Activity (AID 2283065).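 As to AC50: VCAM-1 protein level quantified by ELISA after 24 h chemical exposure.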 Particulars: primary human foreskin fibroblasts; actives raise or lower the signal. The method in brief:
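ELISA read-out of VCAM-1 on human skin fibroblasts, 24 h post-dose; gain or loss of signal fitted bidirectionally against DMSO baseline.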

Read-out in test [20]: urokinase plasminogen activator (uPA), PLAU (gene 5328)
Nature of the test: BSK_KF3CT_uPA: BioMAP Diversity Plus: KF3CT Assay for urokinase plasminogen activator (uPA) Biomarker Activity (AID 2283075). As to conditions: primary human keratinocytes with fibroblasts; actives raise or lower the signal. The method in brief:
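Primary human keratinocyte/foreskin fibroblast co-culture exposed to chemical; uPA measured by ELISA at 24 h. Bidirectional fit versus DMSO, with parallel SRB total-protein staining for cytotoxicity.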

The source made the active and inactive calls. The calls were made as follows: active = hit-call score of the fitted dose curve at least 0.9, where 1 is the maximum; inactive = score below 0.9.

E-selectin (Homo sapiens), sequence (P16581 whole entry, looked up): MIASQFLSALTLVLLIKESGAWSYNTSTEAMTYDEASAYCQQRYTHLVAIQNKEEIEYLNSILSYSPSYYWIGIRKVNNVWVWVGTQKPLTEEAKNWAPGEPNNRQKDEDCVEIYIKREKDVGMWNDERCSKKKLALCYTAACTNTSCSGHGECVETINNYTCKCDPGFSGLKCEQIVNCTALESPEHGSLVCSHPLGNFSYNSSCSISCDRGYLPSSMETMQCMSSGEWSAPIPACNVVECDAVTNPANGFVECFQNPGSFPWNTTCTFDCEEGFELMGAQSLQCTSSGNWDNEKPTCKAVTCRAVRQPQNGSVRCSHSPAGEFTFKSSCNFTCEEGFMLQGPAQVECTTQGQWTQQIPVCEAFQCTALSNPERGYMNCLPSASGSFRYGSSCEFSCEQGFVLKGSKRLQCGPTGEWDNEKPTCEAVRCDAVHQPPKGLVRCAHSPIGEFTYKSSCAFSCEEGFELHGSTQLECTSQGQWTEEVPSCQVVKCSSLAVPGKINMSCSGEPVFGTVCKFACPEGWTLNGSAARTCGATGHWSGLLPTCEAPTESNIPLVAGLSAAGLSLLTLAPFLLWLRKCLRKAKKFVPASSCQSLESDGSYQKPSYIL

With `Nc1ccc([N+](=O)[O-])cc1Cl`, the outcome in test [1], in test [2], in test [3], in test [4], in test [5] and in test [6] was inactive. Moreover, the result in [7], in [8], in test [9], in [10], in test [11] and in test [12] was inactive. Moreover, the result in test [13], in test [14], in [15], in [16], in test [17] and in test [18] was inactive.
For the compound `ClC1=C(Cl)C2(Cl)C3C(Cl)C(Cl)CC3C1(Cl)C2(Cl)Cl` (configuration not stated), the half-maximal activity concentration (AC50) in test [1] was 5.82 µM (active); in [2], 7.71 µM (active); in [3], 8.69 µM (active); in [4], 9.26 µM (active); in test [19], 5.47 µM (active); in test [6] it was 10.3 µM (active). The AC50 in test [7] was 31.9 µM (active); in [8] it was 16.1 µM (active); in test [9], 28.2 µM (active); in test [10], 20 µM (active); in test [11] it was 26.8 µM (active); in [12], 20 µM (active). In addition, the half-maximal activity concentration (AC50) is 13.3 µM (active) in test [14]; 14.9 µM (active) in test [15]; 30.4 µM (active) in test [16]; 34 µM (active) in [17]; 29.9 µM (active) in test [18]. Besides, the outcome in test [13] was inactive.
For `Cc1c([N+](=O)[O-])cc2c(c1[N+](=O)[O-])C(C)(C)CC2(C)C`, the figures for the half-maximal activity concentration (AC50) in test [1], in test [12] and in [15] were 3.02 µM (active), 3.06 µM (active) and 0.807 µM (active), respectively. Moreover, the result in test [2], in [3], in [4], in test [19], in test [6] and in test [7] was inactive. Besides, the result in test [8], in test [9], in test [10], in [11], in test [13] and in [14] was inactive. Further, the outcome in [20], in [16], in [17] and in [18] was inactive.
Consider `O=C(O)C1C(C(=O)O)C2(Cl)C(Cl)=C(Cl)C1(Cl)C2(Cl)Cl` (configuration not stated), for which the outcome in [1], in test [2], in test [3], in test [4], in test [5] and in test [6] was inactive. In addition, the outcome in [7], in test [8], in [9], in test [10], in test [11] and in test [12] was inactive. The outcome in test [13], in test [14], in test [15], in test [16], in test [17] and in test [18] was inactive.
Consider `CC(C)(C)c1ccc(O)cc1`, for which the result in test [1], in test [2], in [3], in test [4], in test [5] and in test [6] was inactive. In addition, the outcome in [7], in test [8], in [9], in test [10], in test [11] and in test [12] was inactive. The outcome in test [13], in [14], in [15], in test [16], in test [17] and in test [18] was inactive.
Take `CCCCc1ccccc1`: the result in test [1], in test [2], in [3], in test [4], in test [5] and in [6] was inactive. The outcome in test [7], in test [8], in test [9], in [10], in [11] and in test [12] was inactive. Moreover, the result in test [13], in [14], in [15], in [16], in test [17] and in test [18] was inactive.
Consider `O=P(OCC(Br)CBr)(OCC(Br)CBr)OCC(Br)CBr` (configuration not stated), for which the outcome in [1], in [2], in [3], in test [4], in test [19] and in [6] was inactive. The result in test [7], in test [9], in test [10], in [11], in test [12] and in test [13] was inactive. Moreover, the outcome in test [15], in test [16], in test [17] and in test [18] was inactive. In addition, the AC50 in [8] was 26.2 µM (active); in test [14], 21.1 µM (active).

A word on the AC50: it is the concentration giving half of the maximal activity seen.
